# PubChem BioAssay (EPA / NIEHS)
# Active and inactive are the calls of the source. How the source made its calls: active means hit-call score of the fitted dose curve at least 0.9, where 1 is the maximum; inactive means score below 0.9.
# Target: CCAAT/enhancer-binding protein beta (Homo sapiens) (UniProt P17676)
# Assay: ATG_C_EBP_CIS: Attagene CIS-FACTORIAL HepG2 Assay for human CCAAT/Enhancer Binding Protein (C/EBP) beta (AID 2282927)
# Details: HepG2 Attagene cis-factorial transcription factor reporter; actives raise or lower the signal
# Procedure: ATG_CIS is a cell-based, multiplexed-readout assay that uses HepG2, a human liver cell line, with measurements taken at 24 hours after chemical dosing in a 24-well plate.ATG_C_EBP_CIS is one of 52 assay component(s) measured or calculated from the ATG_CIS assay. It is designed to make measurements of mRNA induction, a form of inducible reporter, as detected with fluorescence intensity signals by Reverse transcription polymerase chain reaction (RT-PCR) and Capillary electrophoresis technology.Data from the assay component ATG_C_EBP_CIS was analyzed into 1 assay endpoint. This assay endpoint, ATG_C_EBP_CIS, was analyzed with bidirectional fitting relative to DMSO as the negative control and baseline of activity. Using a type of inducible reporter, measures of mRNA for gain or loss-of-signal activity can be used to understand the reporter gene at the transcription factor-level as they relate to the gene CEBPB. Furthermore, this assay endpoint can be referred to as a primary readout, because this assay has produced multiple assay endpoints where this one serves a reporter gene function. To generalize the intended target to other relatable targets, this assay endpoint is annotated to the dna binding intended target family, where the subfamily is basic leucine zipper.
# Human liver HepG2 cells are transiently transfected with multiple reporter transcription units (MRTUs) in 6-well plates using FuGene 6 reagent (Roche; 3 ml FuGene/1 mg DNA). The MRTU constructs are regulated by a cis-regulating element (promoter). […] A major difference between the CIS and TRANS system is that in CIS activities of endogenous TFs are measured, whereas the TRANS assay evaluates changes in activities of exogenous, chimeric NR-Gal4 proteins. […] At the end of 24 hour incubation, total RNA was isolated using TriZol reagent (Invitrogen). The isolated RNA is then reverse-transcribed using oligo(dT) primer and Mo-MLV reverse transcriptase (Invitrogen) with DNAse I (Ambion) treatment for 30 min. The one-tenth of the produced cDNA was amplified by PCR using Taq DNA polymerase (Invitrogen) and two reporter sequence-specific primers. The PCR products were fluorescently labeled by primer extension with 6-arboxyfluorescein (6-FAM) 5'-labeled reporter sequence-specific primer (2 min at 95 C, 20 s at 68 C and 10 min at 72 C) and these products were digested with 5U of HpaI (New England Biolabs) for 2h at 37 C. The fragments were purified using Qiaquick PCR columns (Qiagen), analyzed on an ABI 3130xL genetic analyzer (Applied Biosystems) with peak positions identified by using a set of X-rhodamine (ROX)-labeled MapMarker1000 molecular weight standards (BioVentures). The raw capillary electrophoresis data was processed using Attagraph software (Attagene).
# Chain of CCAAT/enhancer-binding protein beta (Homo sapiens) (P17676 whole entry, looked up): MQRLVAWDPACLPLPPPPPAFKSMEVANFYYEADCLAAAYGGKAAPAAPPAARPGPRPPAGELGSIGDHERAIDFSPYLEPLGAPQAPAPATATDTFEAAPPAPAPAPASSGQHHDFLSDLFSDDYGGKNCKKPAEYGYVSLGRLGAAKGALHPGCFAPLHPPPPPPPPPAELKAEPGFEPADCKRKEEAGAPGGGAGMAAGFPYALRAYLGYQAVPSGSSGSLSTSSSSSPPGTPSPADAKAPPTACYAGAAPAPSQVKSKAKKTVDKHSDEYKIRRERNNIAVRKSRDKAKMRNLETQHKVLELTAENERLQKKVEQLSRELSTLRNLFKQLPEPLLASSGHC
SMILES,outcome,AC50
CC(C)[C@@H](C(=O)O[C@@H](C#N)c1cccc(Oc2ccccc2)c1)c1ccc(Cl)cc1,inactive,–
O=c1c2ccccc2c(=O)c2c1cc(Cl)c1[nH]c3c([nH]c12)c(Cl)cc1c(=O)c2ccccc2c(=O)c13,inactive,–
CN1C[C@H](C(=O)N[C@]2(C)O[C@@]3(O)[C@@H]4CCCN4C(=O)[C@H](Cc4ccccc4)N3C2=O)C=C2c3cccc4[nH]cc(c34)C[C@H]21,inactive,–
C[N+](C)=CCl,inactive,–
O=S(=O)(O)OOS(=O)(=O)O,inactive,–
CCOP(=O)(OCC)Oc1ccc([N+](=O)[O-])cc1,inactive,–
CC(=O)c1cc2c(cc1C)C(C)(C)C(C)CC2(C)C (stereo not given),–,108 µM (active)
O=C(NCNC(=O)NC1C(=O)NC(=O)N1CO)NC1C(=O)NC(=O)N1CO (stereo not given),inactive,–
CC1(C)C(=O)NC(=O)NC1=O,inactive,–
C=Cc1cccc(CCl)c1,inactive,–
CC1(C)[C@H](C(=O)O[C@H](C#N)c2cccc(Oc3ccccc3)c2)[C@@H]1C=C(Br)Br,inactive,–
O=C(O)c1cc[c]([Hg][Cl])cc1,inactive,–
CN(N=O)c1ccccc1,inactive,–
C[N+](C)(C)CC(=O)O,inactive,–
[Cl-].[Cl-].[Cl-].[Yb+3],inactive,–
CCC[N+](=O)[O-],inactive,–
Nc1ccccc1,inactive,–
CCOC(=O)N(C)N=O,inactive,–
O=C(NC(=O)c1c(F)cccc1F)Nc1ccc(Oc2ccc(C(F)(F)F)cc2Cl)cc1F,inactive,–
O=C(O)COc1ccccc1,inactive,–

SMILES,outcome,AC50
CNC(=O)Oc1cc(C)c(SC)c(C)c1,inactive,–
CCc1cc(C)cc(CC)c1-c1c(OC(=O)C(C)(C)C)n2n(c1=O)CCOCC2,inactive,–
O=C1C=CC(=O)C=C1,inactive,–
CCOC(=O)COc1ccc(Cl)cc1Cl,inactive,–
CC1(C)CC(=O)CC(C)(C)N1[O],inactive,–
Cc1ccc(C)c2ccccc12,inactive,–
O=S(=O)(O)O,inactive,–
Cc1ccccc1CCl,inactive,–
C=CCc1ccc(OC(=O)Cc2ccccc2)c(OC)c1,inactive,–
C=CC(=O)OCCO,–,123 µM (active)
CCCCCc1cc(O)cc(O)c1,inactive,–
c1cc(OCC2CO2)ccc1Cc1ccc(OCC2CO2)cc1 (stereo not given),inactive,–
CCOC(=O)NC(=S)Nc1ccccc1NC(=S)NC(=O)OCC,inactive,–
C=COCCCl,inactive,–
COC(C)(C)CCC[C@H](C)C/C=C/C(C)=C/C(=O)OC(C)C,inactive,–
CCCCCCC1CCOC1=O (stereo not given),inactive,–
N#CC(c1ccccc1)c1ccccc1,inactive,–
O=[N+]([O-])c1ccc(Cl)cc1,inactive,–
Nc1c(Cl)c(Cl)c(Cl)c(Cl)c1Cl,inactive,–
C[C@]12CCC(=O)C(O)=C1CC[C@@H]1[C@@H]2CC[C@]2(C)C(=O)CC[C@@H]12,inactive,–
